# “And” between values parts separate entries of the source, which are not always exact repeats. Equal entries are not always repeated. The whole screen tested about 5,500 compounds, of which about 2,000 (36%) were called active. About 18% were inconclusive and are not listed. The list shows a part of the results. Unmarked numbers belong to inactive results. Cut-off read from the data, not from the text of the source: active = normalized growth mostly below about 0.91 (no sharp cut-off); inconclusive = no clear call, values can overlap the other calls; inactive = mostly above about 0.92.
# Assay: chemical genetic growth profiling, strain panel (AID 1159580);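 note: tested at 20 µM; growth read once vehicle control cultures reached saturation at 30 °C; 1 = growth at the plate median or of vehicle wells; lower values mean less growth of the strain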
# Details: S. cerevisiae deletion strains, growth OD
compound,measurement,setting,value
CN(C)CCCO[C@H]1[C@@H](C(O)CO)OC2OC(C)(C)O[C@@H]21 (some centres not stated),normalized growth,"locus YAL013W, strain DEP1, stronger effect = lower value",0.928
same,normalized growth,"locus YAL021C, strain ccr4, stronger effect = lower value",1
same,normalized growth,"locus YAL026C, strain drs2, stronger effect = lower value",0.98
same,normalized growth,"locus YAL030W, strain snc1, stronger effect = lower value",0.98
same,normalized growth,"locus YBL061C, strain skt5, stronger effect = lower value",0.98
same,normalized growth,"locus YBR009C, strain hhf1, stronger effect = lower value",0.985
same,normalized growth,"locus YBR021W, strain FUR4, stronger effect = lower value",0.953
same,normalized growth,"locus YBR023C, strain chs3, stronger effect = lower value",0.98
same,normalized growth,"locus YBR171W, strain sec66, stronger effect = lower value",0.964
same,normalized growth,"locus YBR229C, strain ROT2, stronger effect = lower value",0.993
same,normalized growth,"locus YBR231C, strain swc5, stronger effect = lower value",0.992
same,normalized growth,"locus YBR279W, strain paf1, stronger effect = lower value",1.01
same,normalized growth,"locus YCL011C, strain gbp2, stronger effect = lower value",0.956
same,normalized growth,"locus YCL016C, strain dcc1, stronger effect = lower value",0.973
same,normalized growth,"locus YCL029C, strain bik1, stronger effect = lower value",0.984
same,normalized growth,"locus YCL061C, strain MRC1, stronger effect = lower value",0.987
same,normalized growth,"locus YCL069W, strain vba3, stronger effect = lower value",0.996
same,normalized growth,"locus YCR088W, strain abp1, stronger effect = lower value",0.994
same,normalized growth,"locus YDL005C, strain med2, stronger effect = lower value",0.995
same,normalized growth,"locus YDL035C, strain GPR1, stronger effect = lower value",0.946
same,normalized growth,"locus YDL040C, strain nat1, stronger effect = lower value",0.995
same,normalized growth,"locus YDL074C, strain BRE1, stronger effect = lower value",0.871
same,normalized growth,"locus YDL101C, strain DUN1, stronger effect = lower value",0.994
same,normalized growth,"locus YDL134C, strain PPH21, stronger effect = lower value",0.991
same,normalized growth,"locus YDL185W, strain tfp1, stronger effect = lower value",0.98
same,normalized growth,"locus YDL192W, strain arf1, stronger effect = lower value",0.966
same,normalized growth,"locus YDR001C, strain nth1, stronger effect = lower value",0.968
same,normalized growth,"locus YDR069C, strain doa4, stronger effect = lower value",0.989
same,normalized growth,"locus YDR101C, strain arx1, stronger effect = lower value",0.981
same,normalized growth,"locus YDR137W, strain rgp1, stronger effect = lower value",0.963
same,normalized growth,"locus YDR150W, strain NUM1, stronger effect = lower value",0.995
same,normalized growth,"locus YDR159W, strain sac3, stronger effect = lower value",0.982
same,normalized growth,"locus YDR162C, strain NBP2, stronger effect = lower value",1.08
same,normalized growth,"locus YDR195W, strain ref2",0.995
same,normalized growth,"locus YDR297W, strain sur2, stronger effect = lower value",0.992
same,normalized growth,"locus YDR318W, strain mcm21, stronger effect = lower value",0.933
same,normalized growth,"locus YDR334W, strain swr1, stronger effect = lower value",0.938
same,normalized growth,"locus YDR335W, strain msn5, stronger effect = lower value",0.981
same,normalized growth,"locus YDR388W, stronger effect = lower value",0.989
same,normalized growth,"locus YDR392W, strain spt3, stronger effect = lower value",0.921
same,normalized growth,"locus YDR502C, strain sam2, stronger effect = lower value",0.937
same,normalized growth,"locus YEL003W, strain gim4, stronger effect = lower value",0.98
same,normalized growth,"locus YEL037C, strain rad23, stronger effect = lower value",0.977
same,normalized growth,"locus YEL061C, strain CIN8 (second series), stronger effect = lower value",0.975
same,normalized growth,"locus YEL061C, strain CIN8, stronger effect = lower value",0.993
same,normalized growth,"locus YER015W, strain faa2, stronger effect = lower value",0.991
same,normalized growth,"locus YER016W, strain bim1, stronger effect = lower value",0.999
same,normalized growth,"locus YER110C, stronger effect = lower value",0.946
same,normalized growth,"locus YER111C, strain swi4, stronger effect = lower value",0.986
same,normalized growth,"locus YER155C, strain BEM2 (second series), stronger effect = lower value",0.98
same,normalized growth,"locus YER155C, strain BEM2, stronger effect = lower value",1
same,normalized growth,"locus YER167W, strain BCK2, stronger effect = lower value",0.915
same,normalized growth,"locus YFR010W, strain ubp6, stronger effect = lower value",0.971
same,normalized growth,"locus YGL078C, strain dbp3, stronger effect = lower value",1
same,normalized growth,"locus YGL086W, strain mad1, stronger effect = lower value",0.926 (active)
same,normalized growth,"locus YGL167C, strain pmr1, stronger effect = lower value",0.984
same,normalized growth,"locus YGL173C, strain kem1, stronger effect = lower value",0.964
same,normalized growth,"locus YGL227W, strain vid30, stronger effect = lower value",0.987
same,normalized growth,"locus YGL240W, strain doc1, stronger effect = lower value",1
same,normalized growth,"locus YGL248W, strain PDE1, stronger effect = lower value",0.977
same,normalized growth,"locus YGL253W, strain hxk2, stronger effect = lower value",0.996
same,normalized growth,"locus YGR078C, strain PAC10, stronger effect = lower value",0.907
same,normalized growth,"locus YGR135W, strain pre9, stronger effect = lower value",0.929
same,normalized growth,"locus YGR229C, strain SMI1, stronger effect = lower value",0.8 (active)
same,normalized growth,"locus YGR252W, strain gcn5, stronger effect = lower value",0.849
same,normalized growth,"locus YHR013C, strain ard1, stronger effect = lower value",0.973
same,normalized growth,"locus YHR027C, strain rpn1, stronger effect = lower value",0.968
same,normalized growth,"locus YHR030C, strain SLT2, stronger effect = lower value",0.984 and 0.969
same,normalized growth,"locus YHR079C, strain IRE1 (second series), stronger effect = lower value",0.977
same,normalized growth,"locus YHR079C, strain IRE1, stronger effect = lower value",0.984
same,normalized growth,"locus YHR094C, strain hxt1, stronger effect = lower value",0.986
same,normalized growth,"locus YHR129C, strain ARP1, stronger effect = lower value",0.963
same,normalized growth,"locus YHR142W, strain chs7, stronger effect = lower value",0.946
same,normalized growth,"locus YHR200W, strain rpn10, stronger effect = lower value",0.948
same,normalized growth,"locus YIL066C, strain RNR3, stronger effect = lower value",0.951
same,normalized growth,"locus YIL073C, strain SPO22, stronger effect = lower value",0.932
same,normalized growth,"locus YIL125W, strain kgd1, stronger effect = lower value",0.993
same,normalized growth,"locus YIR030C, strain dcg1, stronger effect = lower value",0.986
same,normalized growth,"locus YJL092W, strain hpr5, stronger effect = lower value",0.987
same,normalized growth,"locus YJL095W, strain BCK1 (second series), stronger effect = lower value",0.993
same,normalized growth,"locus YJL095W, strain BCK1, stronger effect = lower value",0.883 and 0.978
same,normalized growth,"locus YJL115W, strain asf1, stronger effect = lower value",0.963
same,normalized growth,"locus YJL129C, strain trk1, stronger effect = lower value",1.01
same,normalized growth,"locus YJL134W, strain LCB3, stronger effect = lower value",0.993
same,normalized growth,"locus YJL154C, strain vps35, stronger effect = lower value",0.966
same,normalized growth,"locus YJL164C, strain tpk1, stronger effect = lower value",0.998
same,normalized growth,"locus YJL166W, strain qcr8, stronger effect = lower value",0.969
same,normalized growth,"locus YJL168C, strain set2, stronger effect = lower value",0.985
same,normalized growth,"locus YJL187C, strain SWE1 (second series), stronger effect = lower value",0.989
same,normalized growth,"locus YJL187C, strain SWE1, stronger effect = lower value",0.994
same,normalized growth,"locus YJR043C, strain POL32, stronger effect = lower value",0.85 (active)
same,normalized growth,"locus YJR066W, strain TOR1, stronger effect = lower value",0.97

# Reference: PubChem BioAssay AID1159580 (chemical genetic matrix, 2015)
